DT40 TDP1 CPT – DT40-hTDP1 cell growth loss with CPT | chicken DT40 Tdp1-/-;hTDP1 cells + 20 nM CPT, ATP luminescence, 48 h | Potency, µM (titrated, usually from 46.2 µM), usual class: inhibitors | hit rate 12% among 420,000; also: nearly all actives have a fitted effect of over 55% in size
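Cell growth measured by CellTiter-Glo luminescence after a minimum 48 h, 37 C compound exposure with 20 nM CPT in Tdp1-knockout DT40 cells stably expressing hTDP1, seeded 400/well; qHTS titration format.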
ELG1 repair inh – ELG1-dependent DNA repair inhibition; AID 504467; hit rate 2.3% among 330,000; Potency, µM (series often up to 46.1 µM), actives largely listed as inhibitors; HEK293T ELG1-luciferase reporter, luminescence, 16 h; DNA damage induced by 5-fluorouridine; also: nearly all actives have a fitted effect of over 55% in size
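Overnight (16 hr) co-exposure of 2,000 cells/well to 5-fluorouridine and compound at 37 °C preceded detection. Luciferase was quantified via ONE-Glo luminescence; loss of signal denotes inhibition.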
ALOX12 inh – blocks human arachidonate 12S-lipoxygenase; hit rate 1.1% among 580,000; purified 12hLO, xylenol orange hydroperoxide absorbance; Potency, µM (series often up to 108 µM), usual class: inhibitors
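Hydroperoxide product was detected by ferrous iron/xylenol orange as the 573 to 405 nm absorbance ratio. Arachidonic acid at 40 uM (final) was turned over for 30 min at room temperature by 150 nM human 12hLO, pH 7.0 Hepes buffer, after 15 min compound preincubation.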
TDP1 cell noCPT – qHTS for Inhibitors of human tyrosyl-DNA phosphodiesterase 1 (TDP1): qHTS in cells in absence of CPT. hit rate 15% among 420,000. DT40 Tdp1-/- hTDP1 cells, no CPT, ATP luminescence, 48 h. Potency, µM (top dose mostly 46.2 µM), most hits filed as inhibitors; also: nearly all actives have a fitted effect of over 55% in size
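Seeded 400 DT40-hTDP1 cells/well (vehicle DMSO, no 20 nM CPT); pinned compounds; ≥48 hr at 37 °C; CellTiter-Glo luminescence as viability measure.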
RORg inh – blocks mouse ROR gamma transcriptional activity; Drosophila S2 Gal4-RORgamma UAS-luciferase reporter, 20 h; P51450; Potency, µM (titrated, usually from 53.6 µM), most hits filed as inhibitors; hit rate 5.4% among 310,000; also: nearly all actives have a fitted effect of over 60% in size
Target sequence (P51450 whole entry, looked up, the tested form may be a part): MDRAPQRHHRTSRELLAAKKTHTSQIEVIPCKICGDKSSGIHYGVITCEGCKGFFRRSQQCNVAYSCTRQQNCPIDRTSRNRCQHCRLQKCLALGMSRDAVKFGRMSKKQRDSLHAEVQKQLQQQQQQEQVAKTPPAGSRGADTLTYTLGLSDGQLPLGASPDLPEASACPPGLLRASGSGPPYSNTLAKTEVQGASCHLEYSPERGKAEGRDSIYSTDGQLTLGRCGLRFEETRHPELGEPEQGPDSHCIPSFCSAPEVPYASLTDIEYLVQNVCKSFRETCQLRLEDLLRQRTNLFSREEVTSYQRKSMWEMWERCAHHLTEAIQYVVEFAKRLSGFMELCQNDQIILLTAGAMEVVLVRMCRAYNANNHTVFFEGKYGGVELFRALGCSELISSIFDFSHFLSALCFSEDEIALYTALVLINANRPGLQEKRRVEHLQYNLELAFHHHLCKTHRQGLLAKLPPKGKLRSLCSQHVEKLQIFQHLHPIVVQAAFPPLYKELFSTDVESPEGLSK
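ROR gamma transcriptional activity was tracked as Gal4-UAS luciferase output in stably transfected Drosophila Schneider cells, with compound added 1 hr before 700 uM copper sulfate induction and a 20 hr ambient-temperature incubation.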
Gal4-VP16 FLuc – inhibits Gal4-VP16 luciferase reporter, ROR gamma counter-screen | Drosophila S2 Gal4-VP16 UAS-luciferase, luminescence, 20 h | Potency, µM (top dose mostly 53.6 µM), most hits filed as inhibitors | hit rate 3.5% among 310,000;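 also: Gal4-VP16 expression switched on by copper sulfate through the metallothionein promoter; nearly all actives have a fitted effect of over 50% in size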
Numbers stand for hits; – = inactive; ? = inconclusive; · = no result shown; [ ] = another dose, or the depositor's remark. A selection: hits, their analogues and other compounds. The true share with any hit is near 15%. Calls follow the shape of the dose curve; as a rule, active = well fitted curve in the direction sought with a large enough effect; inconclusive = small, poorly fitted or top-dose-only effect, or another doubt; inactive = no such curve, though single readings can be large; an effect the other way counts as inactive or inconclusive.

SMILES	DT40 TDP1 CPT	ELG1 repair inh	ALOX12 inh	TDP1 cell noCPT	RORg inh	Gal4-VP16 FLuc
O=C(Cn1ncc2c1-c1ccccc1OC2)N1CCN(Cc2ccccc2)CC1	?	?	–	?	–	–
Cc1nn(C)c(C)c1N1C(=O)c2cccc3c(Br)ccc(c23)C1=O	18µM	?	?	21µM	?	–
CCOC(=O)C1=C(CC)Nc2ccccc2N=C1NC(=O)c1ccc(OC)c(S(=O)(=O)N2CCCCC2C)c1 (centres undefined)	?	23µM	–	?	–	–
CCN(CC)C(=O)CN(C)Cc1coc(-c2ccccc2)n1	·	·	–	·	·	·
Cc1ccc(-c2cc(-c3ccc(Cl)cc3)c(C#N)c(N)c2C#N)cc1	·	·	–	·	·	·
CCOc1ccccc1CNC(=O)CSc1n[nH]c(-c2ccccc2Cl)n1	13µM	·	–	23µM	·	·
O=C(CSC1=NCCS1)Nc1ccnc2ccccc12	6.51µM	?	–	9.2µM	–	3.98µM
O=C1CN(C(=O)CCC(=O)N2CCCC(Cc3nncn3-c3ccccc3)C2)c2ccccc2N1 (centres undefined)	·	·	–	·	·	·
CC1CCN(S(=O)(=O)c2ccc3c(c2)N(CC(=O)NCCCN2CCCCC2)C(=O)CS3)CC1	–	–	–	–	–	–
CCC(C)Sc1ccc(-c2nc3cnccn3c2NC2CCCCC2)cc1 (centres undefined)	?	?	?	16µM	·	·
Cc1ccc(NC(=O)CSc2nccn2C2CCCC2)cc1Cl	?	·	–	?	·	·
O=S(=O)(NC(c1ccc(F)cc1)c1cccs1)c1cccs1 (centres undefined)	·	·	–	·	·	·
O=C(Nc1nnc(-c2ccc(Cl)cc2)o1)C1CCCCC1	?	–	–	18µM	–	–
CCOC(=O)C(NCc1ccc(F)cc1)(NC(=O)c1ccccc1)C(F)(F)F (centres undefined)	–	?	–	–	–	–
CCCn1c(-c2cccs2)nc2ccccc21	–	?	–	–	4.5µM	18µM
COC(=O)CNC(=O)CNC(=O)c1nn(-c2ccc(OC)c(OC)c2)c(=O)c2ccccc12	–	–	–	–	–	–
O=C(N/N=C\C=C\c1ccco1)c1cc(-c2ccc3ccccc3c2)n[nH]1	?	?	40µM	?	2.2µM	1µM
O=C(NCc1ccccc1)c1onc(CSc2ccc(Cl)cc2)c1C(=O)NCc1ccccc1	?	–	–	?	–	–
Fc1ccccc1CC1CCN(CC2[C@H]3CNC[C@@H]23)CC1 (some centres undefined)	·	·	–	·	·	·
Cc1ccc(NC(=S)NCc2ccc(Cl)cc2)c(C)c1	?	–	35.5µM	?	4.47µM	4.47µM
COc1cccc(CCC(=O)N(C)C2CCc3nnc(C)n3CC2)c1 (centres undefined)	·	·	–	·	·	·
COc1cc(Cl)c(NC(=O)CN(C)S(=O)(=O)c2ccc3[nH]c4c(c3c2)CCCC4)c(OC)c1	23µM	·	–	18µM	·	·
CC(=O)c1cccc(NC(c2ccc(F)cc2)c2nnc(-c3ccccc3)o2)c1 (centres undefined)	?	·	?	18.4µM	·	·
O=c1c2ccccc2c(-c2nnc(SCCO)o2)nn1Cc1ccccc1	·	·	–	·	·	·
COc1ccc(C)cc1Nc1n[n+](-c2ccccc2)c(-c2ccc(C(=O)O)cc2)s1	–	–	18µM	–	–	–
SMILES	DT40 TDP1 CPT	ELG1 repair inh	ALOX12 inh	TDP1 cell noCPT	RORg inh	Gal4-VP16 FLuc
COc1ccc(N2CCN(C(=O)c3ccc4c(=O)n5c(nc4c3)CCCCC5)CC2)cc1	–	–	–	?	–	–
C=CCN(CC=C)C(=O)c1ccc2nc(Cc3ccc(OC)c(OC)c3)oc2c1	?	?	–	4.6µM	?	13µM
CCN(CC)C(=O)CSc1nc2ccccc2c(=O)n1CCC(=O)NCc1ccc(F)cc1	–	12µM	–	–	?	?
CCNC(=O)C1(C)CCN1CCC(=O)c1ccc(Br)cc1 (centres undefined)	21µM	·	–	16µM	·	·
CCCCCCCCNCCS(=O)(=O)NCCCCCCCC	?	·	–	16µM	·	·
CSC(=S)NN=C(C)c1cccc(C)n1	0.033µM	·	–	0.018µM	·	·
COCCn1c(SCC(=O)N2CCc3ccccc3C2)nc2ccccc2c1=O	21µM	?	–	?	–	–
COc1ccc(OC2C(=O)N(c3ccc(C)c(C)c3)C2c2ccc(OC)c(OC)c2)cc1 (centres undefined)	?	?	–	15µM	–	–
CC(C)(C)S(=O)N1Cc2cc(C(=O)NCC(F)(F)F)nc(-c3cccc(-c4cccc(F)c4)c3)c2[C@@H]1CCO (some centres undefined)	18µM	·	–	18µM	·	·
CCCCC(CC)CNC(=O)c1nccnc1N (centres undefined)	·	·	–	·	·	·
CCOc1cccc(/C=N/NC(=O)c2cccnc2)c1O	?	?	–	?	0.2µM	0.32µM
COc1ccc(NC(=S)N2CCN(Cc3ccco3)CC2)c(OC)c1	?	?	–	13µM	–	–
COCCN1C2=C(C(=O)CC(C)(C)C2)C(c2cccc(O)c2)C2=C1CC(C)(C)CC2=O	·	·	–	·	·	·
COc1ccc(/C=C(/C#N)c2nc(-c3cc4ccccc4oc3=O)cs2)cc1	?	·	–	15µM	·	·
CCC(=O)Nc1cccc(OCC(=O)NCc2sc(C)nc2CC)c1	·	·	–	·	·	·
Cc1cc2cc(CNC(=S)Nc3cccc(Br)c3)ccc2[nH]1	·	·	28µM	·	·	·
O=S(=O)(c1cccc(-c2n[nH]c(=S)n2-c2ccccc2Cl)c1)N1CCOCC1	–	?	–	–	·	·
O=C(c1ccccc1F)N1CCN(c2ccc([N+](=O)[O-])c3cccnc23)CC1	–	–	–	?	–	–
O=C1CC(c2ccccc2)N(Cc2ccncc2)CCCN(C(=O)c2ccco2)CCN1 (centres undefined)	·	·	–	·	·	·
FCc1nc2nc(Cl)c(Cl)nc2[nH]1	–	·	?	?	·	·
CN1C2C=C3C(C#N)=C(N)C(C#N)(C#N)C(c4ccc(Br)cc4)C3C1CC2 (centres undefined)	?	–	?	21µM	?	–
COC[C@@H]1CN(C(=O)c2ccoc2C)C[C@H]1c1nc(C)no1	·	·	–	·	·	·
CCCN(CCC)S(=O)(=O)c1cccc(-c2csc(C)n2)c1	?	–	–	18µM	–	–
C(=C\c1sc(Nc2ccccc2)n[n+]1-c1ccccc1)/c1ccccc1	5.2µM	·	50µM	8.2µM	·	·
Clc1cccc(CN2CCc3c([nH]c4ccccc34)C2)c1	?	?	–	?	–[1.91 µM]	–
CC(=O)Nc1ccc(C(=O)N2CCCCC2c2cc(C(=O)NCc3ccccc3)no2)cc1 (centres undefined)	–	·	–	–	·	·

Bioassay records as filed in PubChem.
